# Measured values published in the supplement of paper PMC6522484.
# Values joined by “and” are separate entries in the source; they are usually repeats but may differ in a detail not shown here. Identical values can stand only once. ± gives the standard deviation of the averaged measurements.
# Tests used:
# DLD1 [1] = assay: cell viability (CellTiter-Glo) relative to plate median (fraction of plate median); higher = more viable cells; details: 5 µM; treatment time 24 h; reporter: 7TFP
# Summary of the method: (§1)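 Normalisation used webcellHTS2 in additive mode without log transformation, scaling each well's luminescence to the plate median. The luminescence was firefly luciferase or CellTiterGlo, read on a Tecan F500 from parallel plates of colorectal cancer cells stably transduced with lentiviral TCF/Wnt firefly luciferase reporters. Those cells had been given library compounds at a final 5 µM for 24 h, and two independent replicates were averaged.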
# HCT116 = assay: as above; details: 5 µM; treatment time 24 h; reporter: TCF4/Wnt
# Summary of the method: as §1
# SW480 [2] = assay: as above; details: 5 µM; treatment time 24 h; reporter: 7TFP
# Summary of the method: as §1
# DLD1 [3] = assay: TCF/Wnt firefly luciferase reporter signal relative to plate median (fraction of plate median); higher = higher Wnt reporter signal; details: 5 µM; treatment time 24 h; reporter: 7TFP
# Summary of the method: as §1
# SW480 [4] = assay: as above; details: 5 µM; treatment time 24 h; reporter: 7TFP
# Summary of the method: as §1
SMILES,cell viability (DLD1 [1]),cell viability (HCT116),cell viability (SW480 [2]),TCF/Wnt firefly luciferase reporter signal (DLD1 [3]),TCF/Wnt firefly luciferase reporter signal (SW480 [4])
CC1=C(CC(=O)O)c2cc(F)ccc2/C1=C\c1ccc([S+](C)[O-])cc1 (stereo not given),0.941 ± 0.028,0.901 ± 0.018,0.949 ± 0.1,1.03 ± 0.23,1.03 ± 0.12
CC1(C)O[C@@H]2C[C@H]3[C@@H]4CCC5=CC(=O)C=C[C@]5(C)[C@@]4(F)[C@@H](O)C[C@]3(C)[C@]2(C(=O)CO)O1,0.955 ± 0.027,0.965 ± 0.024,1.03 ± 0.042,1.09 ± 0.021,0.951 ± 0.051
Cc1c(C)c2c(c(C)c1O)CCC(C)(CCCC(C)CCCC(C)CCCC(C)C)O2 (stereo not drawn) [alpha-TOCHOPHEROL],0.963 ± 0.012,0.97 ± 0.085,1.01 ± 0.017,1.07 ± 0.014,1.01 ± 0.16
CCC1(c2ccccc2)C(=O)NCNC1=O,1.02 ± 0.029,0.994 ± 0.15,1 ± 0.025,0.978 ± 0.1,1.06 ± 0.028
COc1ccc(C(=O)c2ccccc2)c(O)c1,1.04 ± 0.042,1.185 ± 0.0071,1.01 ± 0.016,0.8625 ± 0.0064,1.05 ± 0.028
CCN(CC)CCOc1ccc2c(c1)C(=O)c1cc(OCCN(CC)CC)ccc1-2,0.941 ± 0.083,0.925 ± 0.072,0.998 ± 0.045,1.05 ± 0.093,1.02 ± 0.06
C[C@H](N)[C@H](O)c1cccc(O)c1,0.955 ± 0.052,0.997 ± 0.075,1.06 ± 0.035,0.918 ± 0.074,0.915 ± 0.0071
COc1ccc(C[C@H](N)C(=O)N[C@H]2[C@@H](O)[C@H](n3cnc4c(N(C)C)ncnc43)O[C@@H]2CO)cc1,0.892 ± 0.1,0.908 ± 0.04,0.9485 ± 0.00071,0.999 ± 0.03,1.05 ± 0.042
COc1ccc(C=CC(=O)O)cc1OC,0.993 ± 0.0099,1.06 ± 0.085,1.02 ± 0.053,1.12 ± 0.042,0.987 ± 0.033
Cc1cc(O)cc(C)c1Cl,0.903 ± 0.012,0.8955 ± 0.0021,0.918 ± 0.13,0.881 ± 0.059,1.01
COC(C)c1cccc2nc3c(C(=O)O)cccc3nc12 (stereo not given) [Saphenic acid methylether],1.03 ± 0.052,1.13 ± 0.028,1.04 ± 0.028,0.907 ± 0.1,1.15 ± 0.14
COc1c(OC)c2occc2c2oc(=O)ccc12,1.004 ± 0.0085,0.829 ± 0.16,1.02 ± 0.077,0.802 ± 0.21,0.948 ± 0.011
COc1cc(/C=C/C(=O)O)ccc1O,1.004 ± 0.0092,1.11 ± 0.057,1.01 ± 0.038,0.972 ± 0.069,1.12 ± 0.078
COc1ccc2c(c1)OC[C@@H](Cc1ccc(OC)c(OC)c1)[C@H]2O,1.09 ± 0.078,1.06 ± 0.11,0.993 ± 0.095,0.944 ± 0.011,0.94 ± 0.018
COc1cccc2c1CCC1=CC(=O)CC[C@@]12C,1.09 ± 0.099,1.004 ± 0.0085,1.03 ± 0.021,0.944 ± 0.073,0.967 ± 0.1
COc1ccc2c(c1)c(CC(=O)OCC(=O)O)c(C)n2C(=O)c1ccc(Cl)cc1,0.935 ± 0.073,0.885 ± 0.082,0.952 ± 0.04,1.05 ± 0.16,1.07 ± 0.028

SMILES,cell viability (DLD1 [1]),cell viability (HCT116),cell viability (SW480 [2]),TCF/Wnt firefly luciferase reporter signal (DLD1 [3]),TCF/Wnt firefly luciferase reporter signal (SW480 [4])
Cc1cc(=O)[nH]c(=S)[nH]1,1.07 ± 0.05,1.01 ± 0.072,0.979 ± 0.018,1.07 ± 0.071,0.9835 ± 0.0064
CC(C)=CCc1c(O)cc2occ(-c3ccc4c(c3)OCO4)c(=O)c2c1O,1 ± 0.12,1.05 ± 0.071,0.972 ± 0.018,1.02 ± 0.1,0.902 ± 0.45
O=C(O[C@@H]1Cc2c(O)cc(O)cc2O[C@@H]1c1cc(O)c(O)c(O)c1-c1c([C@H]2Oc3cc(O)cc(O)c3C[C@H]2OC(=O)c2cc(O)c(O)c(O)c2)cc(O)c(O)c1O)c1cc(O)c(O)c(O)c1,1.08 ± 0.05,1.15 ± 0.12,1.035 ± 0.0071,1.03 ± 0.11,1.01 ± 0.047
COc1ccc(/C=C/C(=O)c2cc(O)ccc2O)cc1,0.979 ± 0.044,0.959 ± 0.073,0.98 ± 0.029,1.18 ± 0.014,1.05 ± 0.17
CC(C)(C)NCC(O)COc1cccc2c1CC(O)C(O)C2 (stereo not given),1.05 ± 0.11,0.929 ± 0.015,1.04 ± 0.028,1.02 ± 0.15,0.996 ± 0.063
CCC(=O)C(CC)C(O)C(C)CC(C)C1OC(=O)CC2(O)CC=C(C)C(O2)/C(C)=C/CCCC(OC2CC(OC(N)=O)C(O)C(C)O2)/C=C\C(C)C(O)C1C (stereo not given),1.08 ± 0.16,1,0.99 ± 0.015,0.87 ± 0.067,0.974 ± 0.025
NCCc1ccc(O)c(O)c1,0.922 and 1,1.05 and 1.1,0.998 and 0.98,1.01 and 1.02,0.963 and 0.967
O=c1c(O)c(-c2ccccc2)oc2cc(O)ccc12,1 ± 0.05,1.06 ± 0.057,1.035 ± 0.0071,1.01 ± 0.044,0.925 ± 0.1
NCCC(=O)c1ccccc1N,1.03 ± 0.052,1.08 ± 0.057,0.987 ± 0.0085,0.981 ± 0.042,0.838 ± 0.016
C[C@]1(OC(=O)/C=C/c2ccccc2)C[C@@H](O)[C@]2(O)C=CO[C@@H](O[C@@H]3O[C@H](CO)[C@@H](O)[C@H](O)[C@H]3O)[C@@H]21,1.035 ± 0.0071,1.02 ± 0.11,1.06 ± 0.05,1.12 ± 0.028,1.03 ± 0.05
CO[C@@]1(NC(=O)CSCC#N)C(=O)N2C(C(=O)O)=C(CSc3nnnn3C)CS[C@@H]21,0.998 ± 0.031,1.11 ± 0.057,0.9035 ± 0.0021,0.928 ± 0.023,1.02
Cc1cc2nc3c(=O)[nH]c(=O)nc-3n(C[C@H](O)[C@H](O)[C@H](O)CO)c2cc1C,0.984 ± 0.052,0.919 ± 0.051,0.974 ± 0.016,1.07 ± 0.035,0.907 ± 0.021
CCOc1ccc2nc3cc(N)ccc3c(N)c2c1,1.02 ± 0.11,1.02 ± 0.074,0.999 ± 0.016,1.1 ± 0.085,0.925 ± 0.013
CN(C)CCOC(c1ccccc1)c1ccccc1.Cn1c(=O)c2[nH]c(Cl)nc2n(C)c1=O,0.909 ± 0.025,1.04 ± 0.1,0.927 ± 0.022,1.14 ± 0.13,1.12 ± 0.021
CN1CCC[C@@H]1CCO[C@](C)(c1ccccc1)c1ccc(Cl)cc1,0.982 ± 0.096,0.917 ± 0.018,1.05 ± 0.042,0.913 ± 0.19,0.87 ± 0.041
COc1cc2occ(-c3ccc(O)cc3)c(=O)c2cc1O [Kakkatin],1.04 ± 0.028,1.06 ± 0.14,1.01 ± 0.044,1.22 ± 0.028,1.09 ± 0.064
